Among the data in publication PMC12820563, “FoxP3 forms a head-to-head dimer in vivo and stabilizes its multimerization on adjacent microsatellites” are binding signal values, retold here.

Over roughly 16,000 sequences, “rpm ratio (pull-down/input)” has its median near 0.5; the highest 2% begin near 5.5. This excerpt belongs to a sample that is enriched for the highest values.

This assay has as its target T1, MBP-FoxP3dN (Mus musculus, UniProt Q99JB6 188-423).
T1 sequence: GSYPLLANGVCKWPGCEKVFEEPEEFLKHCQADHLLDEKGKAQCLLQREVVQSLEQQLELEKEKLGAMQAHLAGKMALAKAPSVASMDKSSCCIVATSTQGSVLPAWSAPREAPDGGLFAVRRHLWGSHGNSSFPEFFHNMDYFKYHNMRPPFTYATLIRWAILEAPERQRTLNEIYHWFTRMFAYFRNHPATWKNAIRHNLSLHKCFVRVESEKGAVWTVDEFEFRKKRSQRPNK
Kind of assay: PD-seq (MBP pull-down with sequencing); 20 mM Tris-HCl pH 7.5, 100 mM NaCl, 1.5 mM MgCl2, 0.4 uM protein, 0.1 uM dsDNA library, 30 min, room temperature, amylose pull-down; high values mean tight binding. Particulars: protein: recombinant; tags: His6-MBP; chain copies: 2; dsDNA, one strand shown. In outline:
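A fragment of mouse FoxP3 or FoxP1 without its N-terminus, carrying a His6-MBP tag and produced in E. coli, was combined at 0.4 µM with a 0.1 µM degenerate double-stranded DNA library filled in with Klenow. The mixture sat for 30 min at room temperature in Tris pH 7.5 buffer containing NaCl and MgCl2. Protein–DNA complexes were captured on amylose resin, washed three times, and the DNA was freed with proteinase K, barcoded by PCR and sequenced on Illumina. Binding is expressed as reads-per-million enrichment of pull-down over input, with replicates pooled.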
As to “GATGATTGTTCTCCCAGCTGATGAATTCCTTGCATCGAGTAAACAAATTTTCCTAATCTTTCTGTTCAAGCGCCATCTAC”, the binding signal was 0.828 RPM ratio (pull-down/input).

In the case of “GATGATTGTTCTCCCAGCTGATGAATTGCATTCCTCGAGTAAACAAATTTTCCTAATCTTTCTGTTCAAGCGCCATCTAC”, the binding signal is 3.39 RPM ratio (pull-down/input).

On to “GATGATTGTTCTCCCAGCTGATGAATTGCTCAGATCGAGTAAACAAATTTTCCTAATCTTTCTGTTCAAGCGCCATCTAC”, for which the binding signal is 0.345 RPM ratio (pull-down/input).

On to “GATGATTGTTCTCCCAGCTGATGAATTATGCAATTCGAGTAAACAAATTTTCCTAATCTTTCTGTTCAAGCGCCATCTAC”, for which the binding signal is 5.58 RPM ratio (pull-down/input).

On to “GATGATTGTTCTCCCAGCTGATGAATTCCAAATCTCGAGTAAACAAATTTTCCTAATCTTTCTGTTCAAGCGCCATCTAC”, for which the binding signal is 0.26 RPM ratio (pull-down/input).

Consider “GATGATTGTTCTCCCAGCTGATGAATTCCATAGATCGAGTAAACAAATTTTCCTAATCTTTCTGTTCAAGCGCCATCTAC”, for which the binding signal is 0.239 RPM ratio (pull-down/input).

On to “GATGATTGTTCTCCCAGCTGATGAATTGATTCGCTCGAGTAAACAAATTTTCCTAATCTTTCTGTTCAAGCGCCATCTAC”, for which the binding signal was 0.331 RPM ratio (pull-down/input).

With “GATGATTGTTCTCCCAGCTGATGAATTGTTTGTATCGAGTAAACAAATTTTCCTAATCTTTCTGTTCAAGCGCCATCTAC”, the binding signal is 7.73 RPM ratio (pull-down/input).

As to “GATGATTGTTCTCCCAGCTGATGAATTTGTTTTATCGAGTAAACAAATTTTCCTAATCTTTCTGTTCAAGCGCCATCTAC”, the binding signal is 6.46 RPM ratio (pull-down/input).

Consider “GATGATTGTTCTCCCAGCTGATGAATTTGATTGCTCGAGTAAACAAATTTTCCTAATCTTTCTGTTCAAGCGCCATCTAC”, for which the binding signal is 5.45 RPM ratio (pull-down/input).

With “GATGATTGTTCTCCCAGCTGATGAATTGTTTGGGTCGAGTAAACAAATTTTCCTAATCTTTCTGTTCAAGCGCCATCTAC”, the binding signal was 4.43 RPM ratio (pull-down/input).

Regarding “GATGATTGTTCTCCCAGCTGATGAATTTACAACATCGAGTAAACAAATTTTCCTAATCTTTCTGTTCAAGCGCCATCTAC”, the binding signal is 1.26 RPM ratio (pull-down/input).

“GATGATTGTTCTCCCAGCTGATGAATTGATTCTCTCGAGTAAACAAATTTTCCTAATCTTTCTGTTCAAGCGCCATCTAC”: the binding signal was 0.395 RPM ratio (pull-down/input).

Consider “GATGATTGTTCTCCCAGCTGATGAATTAAGCCGATCGAGTAAACAAATTTTCCTAATCTTTCTGTTCAAGCGCCATCTAC”, for which the binding signal was 0.427 RPM ratio (pull-down/input).

With “GATGATTGTTCTCCCAGCTGATGAATTGGGGACGTCGAGTAAACAAATTTTCCTAATCTTTCTGTTCAAGCGCCATCTAC”, the binding signal was 0.307 RPM ratio (pull-down/input).

Regarding “GATGATTGTTCTCCCAGCTGATGAATTCGCAAACTCGAGTAAACAAATTTTCCTAATCTTTCTGTTCAAGCGCCATCTAC”, the binding signal was 0.431 RPM ratio (pull-down/input).

For the sequence “GATGATTGTTCTCCCAGCTGATGAATTTGCAGCATCGAGTAAACAAATTTTCCTAATCTTTCTGTTCAAGCGCCATCTAC”, the binding signal is 1.6 RPM ratio (pull-down/input).

“GATGATTGTTCTCCCAGCTGATGAATTGGGGGCATCGAGTAAACAAATTTTCCTAATCTTTCTGTTCAAGCGCCATCTAC”: the binding signal was 0.87 RPM ratio (pull-down/input).

On to “GATGATTGTTCTCCCAGCTGATGAATTTGATGTGTCGAGTAAACAAATTTTCCTAATCTTTCTGTTCAAGCGCCATCTAC”, for which the binding signal is 6.14 RPM ratio (pull-down/input).

With “GATGATTGTTCTCCCAGCTGATGAATTTTTATTATCGAGTAAACAAATTTTCCTAATCTTTCTGTTCAAGCGCCATCTAC”, the binding signal was 0.779 RPM ratio (pull-down/input).

Take “GATGATTGTTCTCCCAGCTGATGAATTGTATGTGTCGAGTAAACAAATTTTCCTAATCTTTCTGTTCAAGCGCCATCTAC”: the binding signal is 3.75 RPM ratio (pull-down/input).

Consider “GATGATTGTTCTCCCAGCTGATGAATTCCCATGGTCGAGTAAACAAATTTTCCTAATCTTTCTGTTCAAGCGCCATCTAC”, for which the binding signal was 0.262 RPM ratio (pull-down/input).

Take “GATGATTGTTCTCCCAGCTGATGAATTGCAAGCGTCGAGTAAACAAATTTTCCTAATCTTTCTGTTCAAGCGCCATCTAC”: the binding signal is 0.974 RPM ratio (pull-down/input).

With “GATGATTGTTCTCCCAGCTGATGAATTTCAACGATCGAGTAAACAAATTTTCCTAATCTTTCTGTTCAAGCGCCATCTAC”, the binding signal was 0.284 RPM ratio (pull-down/input).

Turning to “GATGATTGTTCTCCCAGCTGATGAATTGTGCCTTTCGAGTAAACAAATTTTCCTAATCTTTCTGTTCAAGCGCCATCTAC”, the binding signal is 6.1 RPM ratio (pull-down/input).

As to “GATGATTGTTCTCCCAGCTGATGAATTGTTGTCTTCGAGTAAACAAATTTTCCTAATCTTTCTGTTCAAGCGCCATCTAC”, the binding signal was 5.62 RPM ratio (pull-down/input).

Consider “GATGATTGTTCTCCCAGCTGATGAATTCGGTCATTCGAGTAAACAAATTTTCCTAATCTTTCTGTTCAAGCGCCATCTAC”, for which the binding signal is 0.728 RPM ratio (pull-down/input).

Take “GATGATTGTTCTCCCAGCTGATGAATTTAGATTATCGAGTAAACAAATTTTCCTAATCTTTCTGTTCAAGCGCCATCTAC”: the binding signal is 1.31 RPM ratio (pull-down/input).

As to “GATGATTGTTCTCCCAGCTGATGAATTTTCCTTATCGAGTAAACAAATTTTCCTAATCTTTCTGTTCAAGCGCCATCTAC”, the binding signal was 0.31 RPM ratio (pull-down/input).

Regarding “GATGATTGTTCTCCCAGCTGATGAATTAGGACGCTCGAGTAAACAAATTTTCCTAATCTTTCTGTTCAAGCGCCATCTAC”, the binding signal is 0.484 RPM ratio (pull-down/input).

Turning to “GATGATTGTTCTCCCAGCTGATGAATTTTTTTATTCGAGTAAACAAATTTTCCTAATCTTTCTGTTCAAGCGCCATCTAC”, the binding signal is 0.313 RPM ratio (pull-down/input).

As to “GATGATTGTTCTCCCAGCTGATGAATTTCTATGCTCGAGTAAACAAATTTTCCTAATCTTTCTGTTCAAGCGCCATCTAC”, the binding signal was 0.385 RPM ratio (pull-down/input).
